Values joined by “and” are separate entries in the source; they are usually repeats but may differ in a detail not shown here. Equal values may be shown once. The whole screen tested about 5,500 compounds, of which about 2,000 (36%) were called active. Inconclusive results (about 18%) are left out. Cut-off read from the data, not from the text of the source: active = normalized growth mostly below about 0.91 (no sharp cut-off); inconclusive = no clear call, values can overlap the other calls; inactive = mostly above about 0.92. Some of the results follow.
Assay: chemical genetic growth profiling, strain panel (AID 1159580);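 note: tested at 20 µM; growth read once vehicle control cultures reached saturation at 30 °C; 1 = growth at the plate median or of vehicle wells; lower values mean less growth of the strain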
Conditions: S. cerevisiae deletion strains, growth OD
[1] = locus YPL055C, strain LGE1, active compounds read low
[2] = locus YPL241C, strain CIN2, active compounds read low

Measured: normalized growth

Cc1cc(C)c(NC(=O)C[C@H](CC(=O)O)c2cccc3ccccc23)c(C(=O)N2CCC3(CCCC3)CC2)c1
inactive: locus YAL040C, strain CLN3, active compounds read low 1.01 | locus YCL061C, strain MRC1 (second series), active compounds read low 0.986 | locus YDR363W, strain ESC2, active compounds read low 0.973 | locus YER002W, strain NOP16, active compounds read low 0.975 | locus YGR078C, strain PAC10, active compounds read low 0.972 | locus YGR229C, strain SMI1, active compounds read low 1.01 | locus YMR263W, strain SAP30, active compounds read low 0.995 | locus YNL175C, strain NOP13, active compounds read low 0.976 | locus YNL197C, strain WHI3, active compounds read low 0.964 | locus YNL224C, strain SQS1, active compounds read low 0.977 | locus YNL322C, strain KRE1, active compounds read low 0.99 | locus YOR083W, strain WHI5 (second series), active compounds read low 0.977 | [1] 0.972 | [2] 0.987

CC(C)(C#N)O[C@@H]1O[C@H](CO)[C@@H](O)[C@H](O)[C@H]1O
inactive: locus YAL013W, strain DEP1, active compounds read low 1 | locus YAL021C, strain ccr4, active compounds read low 1.01 | locus YAL026C, strain drs2, active compounds read low 1 | locus YAL030W, strain snc1, active compounds read low 1 | locus YBL061C, strain skt5, active compounds read low 0.998 | locus YBR009C, strain hhf1, active compounds read low 1 | locus YBR021W, strain FUR4, active compounds read low 1.1 | locus YBR023C, strain chs3, active compounds read low 1 | locus YBR171W, strain sec66, active compounds read low 1.01 | locus YBR229C, strain ROT2, active compounds read low 0.997 | locus YBR231C, strain swc5, active compounds read low 0.998 | locus YBR279W, strain paf1, active compounds read low 1.01 | locus YCL011C, strain gbp2, active compounds read low 1.01 | locus YCL016C, strain dcc1, active compounds read low 1 | locus YCL029C, strain bik1, active compounds read low 0.993 | locus YCL069W, strain vba3, active compounds read low 0.997 | locus YCR088W, strain abp1, active compounds read low 1.01 | locus YDL005C, strain med2, active compounds read low 0.993 | locus YDL035C, strain GPR1, active compounds read low 1.02 | locus YDL040C, strain nat1, active compounds read low 1.01 | locus YDL074C, strain BRE1, active compounds read low 1.02 | locus YDL101C, strain DUN1, active compounds read low 1.01 | locus YDL185W, strain tfp1, active compounds read low 0.983 | locus YDL192W, strain arf1, active compounds read low 0.988 | locus YDR001C, strain nth1, active compounds read low 1.01 | locus YDR069C, strain doa4, active compounds read low 1.03 | locus YDR101C, strain arx1, active compounds read low 0.997 | locus YDR137W, strain rgp1, active compounds read low 1.02 | locus YDR150W, strain NUM1, active compounds read low 1.02 | locus YDR159W, strain sac3, active compounds read low 0.965 | locus YDR162C, strain NBP2, active compounds read low 1.05 | locus YDR195W, strain ref2 0.98 | locus YDR297W, strain sur2, active compounds read low 1.01 | locus YDR318W, strain mcm21, active compounds read low 1 | locus YDR334W, strain swr1, active compounds read low 1 | locus YDR335W, strain msn5, active compounds read low 1 | locus YDR388W, active compounds read low 0.992 | locus YDR392W, strain spt3, active compounds read low 1.02 | locus YDR502C, strain sam2, active compounds read low 0.998 | locus YEL003W, strain gim4, active compounds read low 1.01 | locus YEL037C, strain rad23, active compounds read low 1.01 | locus YEL061C, strain CIN8 (second series), active compounds read low 1.02 | locus YEL061C, strain CIN8, active compounds read low 1 | locus YER015W, strain faa2, active compounds read low 0.998 | locus YER016W, strain bim1, active compounds read low 0.999 | locus YER110C, active compounds read low 0.985 | locus YER111C, strain swi4, active compounds read low 1.01 | locus YER155C, strain BEM2 (second series), active compounds read low 1.02 | locus YER155C, strain BEM2, active compounds read low 0.99 | locus YER167W, strain BCK2, active compounds read low 1.01 | locus YFR010W, strain ubp6, active compounds read low 1.01 | locus YGL078C, strain dbp3, active compounds read low 0.989 | locus YGL086W, strain mad1, active compounds read low 0.997 | locus YGL167C, strain pmr1, active compounds read low 1 | locus YGL173C, strain kem1, active compounds read low 1 | locus YGL227W, strain vid30, active compounds read low 1 | locus YGL240W, strain doc1, active compounds read low 1.01 | locus YGL248W, strain PDE1, active compounds read low 1.01 | locus YGL253W, strain hxk2, active compounds read low 1 | locus YGR135W, strain pre9, active compounds read low 0.975 | locus YGR252W, strain gcn5, active compounds read low 0.979 | locus YHR013C, strain ard1, active compounds read low 0.996 | locus YHR027C, strain rpn1, active compounds read low 0.984 | locus YHR030C, strain SLT2, active compounds read low 0.997 and 1.06 | locus YHR079C, strain IRE1 (second series), active compounds read low 0.994 | locus YHR079C, strain IRE1, active compounds read low 1.07 | locus YHR094C, strain hxt1, active compounds read low 0.984 | locus YHR129C, strain ARP1, active compounds read low 1 | locus YHR142W, strain chs7, active compounds read low 1 | locus YHR200W, strain rpn10, active compounds read low 0.995 | locus YIL066C, strain RNR3, active compounds read low 1.02 | locus YIL073C, strain SPO22, active compounds read low 1 | locus YIL125W, strain kgd1, active compounds read low 1 | locus YIR030C, strain dcg1, active compounds read low 0.998 | locus YJL092W, strain hpr5, active compounds read low 1 | locus YJL095W, strain BCK1 (second series), active compounds read low 1.01 | locus YJL095W, strain BCK1, active compounds read low 1.05 and 0.974 | locus YJL115W, strain asf1, active compounds read low 0.999 | locus YJL129C, strain trk1, active compounds read low 1.03 | locus YJL134W, strain LCB3, active compounds read low 0.993 | locus YJL154C, strain vps35, active compounds read low 1.01 | locus YJL164C, strain tpk1, active compounds read low 1 | locus YJL166W, strain qcr8, active compounds read low 1.01 | locus YJL168C, strain set2, active compounds read low 1 | locus YJL187C, strain SWE1 (second series), active compounds read low 1.03 | locus YJL187C, strain SWE1, active compounds read low 1 | locus YJR043C, strain POL32, active compounds read low 1.02 | locus YJR066W, strain TOR1, active compounds read low 0.981 | locus YJR075W, strain HOC1, active compounds read low 1.02 | locus YKL009W, strain mrt4, active compounds read low 0.982 | locus YKL068W, active compounds read low 0.998 | locus YKL085W, strain MDH1 (second series), active compounds read low 1.01 | locus YKL085W, strain MDH1, active compounds read low 1.01 | locus YKL160W, strain elf1, active compounds read low 1 | locus YKL190W, strain CNB1, active compounds read low 1.02 | locus YKR001C, strain vps1, active compounds read low 1 | locus YKR026C, strain gcn3, active compounds read low 0.997 | locus YKR091W, strain srl3, active compounds read low 1 | locus YLL001W, strain dnm1, active compounds read low 1.01 | locus YLL026W, active compounds read low 0.99 | locus YLL041C, strain sdh2, active compounds read low 1.01 | locus YLR027C, strain aat2, active compounds read low 1 | locus YLR039C, strain RIC1, active compounds read low 1.05 | locus YLR058C, strain SHM2, active compounds read low 1.01 | locus YLR102C, strain apc9, active compounds read low 0.983 | locus YLR113W, strain HOG1, active compounds read low 0.999 | locus YLR221C, strain rsa3, active compounds read low 1.03 | locus YLR258W, strain gsy2, active compounds read low 1.01 | locus YLR262C, strain YPT6 (second series), active compounds read low 1.01 | locus YLR262C, strain YPT6, active compounds read low 1.07 | locus YLR268W, strain sec22, active compounds read low 1 | locus YLR320W, strain mms22, active compounds read low 0.999 | locus YLR330W, strain CHS5, active compounds read low 0.994 | locus YLR342W, strain FKS1 (second series), active compounds read low 1.02 | locus YLR342W, strain FKS1, active compounds read low 1 | locus YLR357W, strain rsc2, active compounds read low 0.971 | locus YLR370C, strain arc18, active compounds read low 1 | locus YLR371W, strain rom2, active compounds read low 0.982 | locus YLR384C, strain iki3, active compounds read low 0.986 | locus YLR418C, strain cdc73, active compounds read low 1.01 | locus YML016C, strain PPZ1, active compounds read low 0.987 | locus YML032C, strain rad52, active compounds read low 1.01 | locus YML120C, strain ndi1, active compounds read low 0.994 | locus YML124C, strain tub3, active compounds read low 0.994 | locus YMR058W, strain fet3, active compounds read low 0.999 | locus YMR078C, strain ctf18, active compounds read low 0.976 | locus YMR125W, strain sto1, active compounds read low 1 | locus YMR129W, active compounds read low 0.996 | locus YMR205C, strain PFK2, active compounds read low 1.02 | locus YMR223W, strain ubp8, active compounds read low 0.984 | locus YMR231W, strain pep5, active compounds read low 0.996 | locus YMR307W, strain GAS1, active compounds read low 0.96 | locus YNL067W, strain RPL9B, active compounds read low 1.04 | locus YNL071W, strain lat1, active compounds read low 1.01 | locus YNL183C, strain NPR1, active compounds read low 0.973 | locus YNL209W, strain ssb2, active compounds read low 1.01 | locus YNL233W, strain BNI4, active compounds read low 1.02 | locus YNL248C, strain rpa49, active compounds read low 0.984 | locus YNL250W, strain rad50, active compounds read low 0.978 | locus YNL271C, strain bni1, active compounds read low 0.987 | locus YNL298W, strain CLA4, active compounds read low 0.987 | locus YNL307C, strain MCK1, active compounds read low 1.02 | locus YNL322C, strain KRE1 (second series), active compounds read low 0.993 | locus YNR049C, strain mso1, active compounds read low 1 | locus YNR052C, strain pop2, active compounds read low 0.984 | locus YOL006C, strain TOP1, active compounds read low 1.06 | locus YOL012C, strain htz1 0.871 | locus YOL147C, strain pex11, active compounds read low 0.995 | locus YOR001W, strain rrp6, active compounds read low 1.01 | locus YOR061W, strain CKA2, active compounds read low 0.997 | locus YOR069W, strain VPS5, active compounds read low 0.99 | locus YOR070C, strain gyp1, active compounds read low 1.01 | locus YOR080W, strain dia2, active compounds read low 1.01 | locus YOR083W, strain WHI5, active compounds read low 1.01 | locus YOR106W, strain vam3, active compounds read low 1.04 | locus YOR136W, strain idh2, active compounds read low 0.985 | locus YOR144C, strain elg1, active compounds read low 0.997 | locus YOR184W, strain ser1, active compounds read low 1.03 | locus YOR231W, strain MKK1, active compounds read low 1.01 | locus YOR265W, strain rbl2, active compounds read low 1.01 | locus YOR270C, strain vph1, active compounds read low 1.22 | locus YOR290C, strain snf2, active compounds read low 1.02 | locus YOR316C, strain cot1, active compounds read low 0.983 | locus YPL051W, strain arl3, active compounds read low 1.01 | [1] 1.06 | locus YPL078C, strain atp4, active compounds read low 1.01 | locus YPL106C, strain sse1, active compounds read low 0.985 | locus YPL240C, strain hsp82, active compounds read low 0.995 | [2] 1.01 | locus YPL256C, strain CLN2, active compounds read low 1.06 | locus YPR119W, strain clb2, active compounds read low 0.996 | locus YPR141C, strain kar3, active compounds read low 0.982 | locus YPR163C, strain tif3, active compounds read low 0.997 | locus YPR167C, strain met16, active compounds read low 1.01 | strain wtn01, active compounds read low 0.984

Source: PubChem BioAssay AID1159580 (chemical genetic matrix, 2015)
